Drawing on PubChem BioAssay AID489025 (Southern Research Specialized Biocontainment Screening …, 2010), this text covers outcome for 120 molecules.

Structures are written as SMILES. In all, about 2,300 compounds went through this assay and about 790 (34%) were called active. The rule behind the calls is not given here. This is one part of the list. A call without a number means that no potency is given here. Potency and affinity values are given separately.

The assay is described as follows: THP-1 cell cytotoxicity, dose response, cytotoxicity control for non-replicating M. tuberculosis project (AID 489025). As to conditions: THP-1 cell viability; series mostly up to 40 µM.
`Nc1ccc2c(c1)oc1ccccc12`: the molecule was called inactive.
Regarding `COc1ccc(N2CCN(CC(=O)NC(=O)NC(C)(C)C)CC2)cc1`, the outcome was inactive.
On to `Cc1cc(C)n(C(=O)c2ccc([N+](=O)[O-])cc2[N+](=O)[O-])n1`, for which the outcome was inactive.
As for `O=C(c1ccc([N+](=O)[O-])cc1[N+](=O)[O-])N1CCc2ccccc21`, the outcome was inactive.
Consider `CCC1(O)CC(c2ccccc2)=NN1C(=O)c1ccccc1F` (stereo not given), for which the call was inactive.
For `CCOC(=O)C(C)(C)n1nnc(-c2ccc([N+](=O)[O-])cc2)n1`, the molecule was called inactive.
On to `CCOC(=O)C1CCN(C(=O)COc2cc(C)c(Br)c(C)c2)CC1`, for which the call was inactive.
As for `O=C(COc1ccccc1)Nc1ccc(Cl)cn1`, the result was inactive.
As for `FC(F)c1nnc2ccc(Cl)nn12`, the call was inactive.
Turning to `O=Cc1coc2ccc3ccccc3c2c1=O`, the molecule was classed as inactive.
On to `COC(=O)COc1cccc(NC(=O)c2cccc(C)c2)c1`, for which the outcome was inactive.
`COc1ccc(-c2noc(CCC(=O)Nc3cccc(C)c3)n2)cc1`: the molecule was called inactive.
The entry for `CCOC(=O)COc1ccc(C(=O)c2ccccc2)c(O)c1` is “inactive”; for `CC(C)c1cc(C(=O)N/N=C/C=C/c2ccccc2)n[nH]1` it is “inactive”; for `COc1ccc(S(=O)(=O)NCc2ccc3c(c2)cc(C)n3C)cc1` it is “inactive”.
Regarding `Cc1nnc(N/N=C/c2cccc(OCc3ccc(Cl)c(Cl)c3)c2)n1N`, the result was inactive.
The entry for `O=C(OCc1nc2ccccc2s1)c1ccc(Br)o1` is “inactive”; for `CCOC(=O)CCCNC(=O)COC(=O)c1cc(Br)c(Br)s1` it is “inactive”.
The entry for `O=C(N/N=C/C(Br)=C/c1ccccc1)c1cnccn1` is “inactive”.
As for `CCOc1ccc(-c2ccc(C=O)o2)c([N+](=O)[O-])c1`, the result was inactive.
On to `C/C(CC(=O)Nc1ccc(N(C)C)cc1)=N\NC(=O)c1ccncc1`, for which the call was inactive.
As for `Cc1ccc(C)c(NC(=O)c2cc([N+](=O)[O-])cc([N+](=O)[O-])c2)c1`, the outcome was inactive.
As for `Cc1cc(Cl)ccc1OC(C)C(=O)Nc1ccc([N+](=O)[O-])cn1` (stereo not given), the molecule was called inactive.
Turning to `O=C1CC(=O)CC(c2ccccc2)C1`, the call was inactive.
On to `O=C1CC(N2CCC(c3nc4ccccc4o3)CC2)C(=O)N1` (stereo not given), for which the molecule was called inactive.
For `COc1cccc(OCC(=O)NNC(=O)c2cccs2)c1`, the molecule was called inactive.
Take `O=C(c1cccs1)N1CCN(c2ccc(Cl)cc2)CC1`: the result was inactive.
In the case of `O=[N+]([O-])c1ccc(N2CCN(Cc3ccc([N+](=O)[O-])o3)CC2)cc1`, the molecule was classed as inactive.
The entry for `O=[N+]([O-])c1ccc(CN2CCN(c3ccccc3)CC2)o1` is “inactive”; for `O=C(NNC(=O)c1cccs1)c1ccc(Br)o1` it is “inactive”.
For `O=[N+]([O-])c1ccc(CN2CCN(c3ccc(F)cc3)CC2)o1`, the result was inactive.
On to `CCOC(=O)NC(=O)COC(=O)CCCSc1nc2ccccc2s1`, for which the call was inactive.
With `O=C(Cc1ccc(F)cc1)Nc1ccc(Cl)cn1`, the molecule was called inactive.
`Cc1ccc2nc(C)c3c(c2c1)SCC3`: the call was inactive.
As for `COc1ccc(OCC(=O)Nc2ccc(N3CCN(C(=O)c4ccco4)CC3)cc2)cc1`, the molecule was classed as inactive.
With `Nc1scc(-c2ccncc2)c1Cl`, the call was inactive.
Consider `CCOC(=O)COc1ccc2c(c1)C(=O)CC(C)(c1cccnc1)O2` (stereo not given), for which the result was inactive.
As to `Oc1cc(NCc2cccnc2)ccc1-c1nc2ccccc2o1`, the molecule was called inactive.
`C/C(O)=C\c1nc2ccccc2oc1=O`: the result was inactive.
The entry for `COc1cc(/C=N/Nc2cccc3cccnc23)cc(OC)c1O` is “inactive”; for `CCc1nnc(N/N=C/c2ccc(N3CCC(C)CC3)c([N+](=O)[O-])c2)n1N` it is “inactive”; for `COc1cc(/C=N/N(C)C)ccc1OC(=O)c1cccs1` it is “inactive”.
For `O=C(COc1ccc2c(c1)CCC2)Nc1ccccn1`, the outcome was inactive.
As for `Cc1cccc2c(CC(=O)O)noc12`, the outcome was inactive.
The entry for `COc1cc(OC)cc(-c2nc3ccccc3c(=O)o2)c1` is “inactive”.
For the molecule `COc1ccc(/C=C/c2nc3ccccc3c(=O)o2)cc1`, the call was inactive.
With `O=C(C/C=N\OCc1ccc([N+](=O)[O-])cc1)Nc1ccc(Cl)cc1`, the outcome was inactive.
For `O=C(COC(=O)CC1CCCC1)Nc1ccc(OC(F)F)cc1`, the result was inactive.
The entry for `COCCCNC(=O)COC(=O)c1ccc(-c2nc3ccccc3s2)s1` is “inactive”.
On to `CC(C)Cn1c(N)c(C(=O)COC(=O)c2ccc([N+](=O)[O-])o2)c(=O)n(C)c1=O`, for which the outcome was inactive.
`CCc1ccc(C(=O)COC(=O)c2ccc(Cl)nc2)cc1`: the result was inactive.
As to `Oc1oc(-c2ccco2)nc1C=Nc1cccc(Cl)c1`, the outcome was inactive.
The entry for `CCCCCn1nnc2c(=O)oc3ccccc3c21` is “inactive”.
Turning to `CCOc1ccc(OCC(=O)OCc2cc(=O)n3cc(Br)ccc3n2)cc1`, the call was inactive.
For `CCOC(=O)c1nc2sc3c(c2c(=O)[nH]1)CCC(C)C3` (stereo not given), the call was inactive.
For the molecule `Nc1nonc1C(=O)NCCN=Cc1cc(Cc2ccccc2)cc(Br)c1O`, the molecule was classed as inactive.
For the molecule `COc1cccc(COC(=O)CCNC(=O)c2ccc(Cl)cc2)c1OC`, the molecule was called inactive.
For the molecule `COc1ccccc1C(c1nnnn1Cc1ccccc1)N1CCC(C(N)=O)CC1` (stereo not given), the outcome was inactive.
As to `C/C(=N\NC(=O)c1ccc([N+](=O)[O-])c(C)c1)c1ccccc1Cl`, the molecule was called inactive.
For the molecule `CCCCNC(=O)N1CCc2ccccc2C1`, the result was inactive.
Regarding `COc1ccc(N=N/C(=C\O)C(=O)c2ccco2)cc1`, the outcome was inactive.
As for `CCOC(=O)c1cc(-c2c(Cl)cccc2Cl)no1`, the molecule was called inactive.
`Cc1[nH]c2ccccc2c1C(=O)C(C)OC(=O)c1ccc([N+](=O)[O-])o1` (stereo not given): the molecule was called inactive.
`O=C(OCCCOC(=O)c1ccc([N+](=O)[O-])o1)c1ccc([N+](=O)[O-])o1`: the call was inactive.
Turning to `Cc1ccc(C(=O)O/N=C(\N)c2cccc([N+](=O)[O-])c2)cc1`, the result was inactive.
As for `O=C(Nc1nccs1)c1cc2cc(Cl)ccc2oc1=O`, the outcome was inactive.
Regarding `N=c1oc2ccccc2cc1C(=O)NC1CCCCCC1`, the call was inactive.
On to `O=C(COC(=O)c1cccc(C(F)(F)F)c1)NCc1ccccc1`, for which the molecule was classed as inactive.
The entry for `CCOC(=O)c1cn(Cc2cccc(Cl)c2)nn1` is “inactive”.
For `CSc1ccccc1NC(=O)c1cc(C(C)C)on1`, the molecule was classed as inactive.
Regarding `CCCCNS(=O)(=O)c1ccc(OCC(=O)OC)cc1`, the result was inactive.
The entry for `O=c1oc(/C=C/c2ccc([N+](=O)[O-])s2)nc2ccccc12` is “inactive”; for `C=C(C)C1Cc2cc3ccc(=O)oc3cc2O1` (stereo not given) it is “inactive”; for `C/C(=N\NC(=O)c1nn(C)cc1Cl)c1ccncc1` it is “inactive”.
With `CCOc1ccc(-c2cc(CCCC(=O)NCCC(C)C)no2)cc1`, the result was inactive.
As to `O=c1c(=Nc2ccccc2O)c(=O)c2ccccc12`, the molecule was classed as inactive.
The entry for `O=C(O)c1[nH]c(=O)[nH]c(=O)c1F` is “inactive”; for `CCOC(=O)CN1NC2(CCC(C)CC2)NC1=S` (stereo not given) it is “inactive”; for `CCc1cc(C(c2ccncc2)N2CCN(C)CC2)c(NC(=O)c2ccccc2)s1` (stereo not given) it is “inactive”.
In the case of `CCc1ccc(NC(=O)C(=O)NNC(=O)c2cccc(OC)c2)cc1`, the outcome was inactive.
Turning to `Cc1ccc(C(=O)Oc2cccc(-n3cnnn3)c2)cc1`, the molecule was classed as inactive.
As to `COC(=O)COc1ccc(-c2ccc(F)cc2)cc1C=O`, the outcome was inactive.
Consider `Cc1ccc(CCC(=O)Nc2cc(Cl)ccc2Cl)o1`, for which the molecule was classed as inactive.
For `COc1ccc(/C=N/NC(=O)C(=O)NCc2cccnc2)cc1OC`, the molecule was called inactive.
In the case of `Cc1ccc(OCC(=O)N/N=C/c2ccc([N+](=O)[O-])o2)cc1`, the molecule was classed as inactive.
Consider `O=[N+]([O-])c1ccc(/C=N/NS(=O)(=O)c2ccc(Cl)cc2)o1`, for which the molecule was classed as inactive.
Consider `Cc1ccc(CCC(=O)Nc2ccc([N+](=O)[O-])cc2)o1`, for which the molecule was classed as inactive.
Take `Cc1ncsc1CCOC(=O)c1ccc([N+](=O)[O-])cc1`: the molecule was called inactive.
As to `Oc1ccc(Br)cc1-c1ccn[nH]1`, the molecule was classed as inactive.
Take `CCCCNC(=O)COC(=O)c1cc(F)c(F)cc1Cl`: the result was inactive.
As for `C=Cc1cccc(NC(=O)COc2ccccc2)c1`, the call was inactive.
`Cc1nn(-c2ccccc2)nc1C(=O)c1c(C)[nH]n(-c2ccccc2)c1=O`: the outcome was inactive.
The entry for `CCC(C)c1ccc(O)c(/C=N/O)c1` (stereo not given) is “inactive”; for `O=[N+]([O-])c1cc2oc3c(c2c(C=NCc2ccccc2)c1O)CCCC3` it is “inactive”.
For the molecule `Nc1ccc(C(=O)N/N=C\C=C\c2ccc([N+](=O)[O-])cc2)cc1`, the call was inactive.
On to `O=C(N/N=C/C=C/c1ccco1)c1ccncc1`, for which the molecule was classed as inactive.
The entry for `O=C(COC(=O)CCC(=O)c1ccc(F)cc1)Nc1ccc(F)cc1F` is “inactive”.
Regarding `COc1cccc(OC(=O)c2cc3ccccc3oc2=O)c1`, the molecule was classed as inactive.
For `CCC(=O)N1CCN(c2cc3c(cc2F)c(=O)c(C(=O)O)cn3CC)CC1`, the molecule was called inactive.
`CC(C)OC(=O)CCCCCN1C(=O)CSC1=S`: the molecule was called inactive.
With `O=C(OCC#CCSc1nnc(-c2ccccc2)o1)c1ccco1`, the molecule was classed as inactive.
`COC(=O)CCCCCN1C(=O)/C(=C\c2ccncc2)SC1=S`: the result was inactive.
With `Cc1ccc(C(=O)c2cncc(Br)c2)cc1`, the outcome was inactive.
The entry for `CCCCN1C(=O)C2(NNc3ccccc3O2)c2ccccc21` (stereo not given) is “inactive”; for `COC(=O)COc1ccc2c(=O)c(Oc3ccccc3)c(C)oc2c1` it is “inactive”.
With `O=C(NCC1CCCCC1)c1ccc([N+](=O)[O-])cc1`, the molecule was classed as inactive.
As for `NC(N)=N/N=C/c1cc([N+](=O)[O-])ccc1O`, the molecule was classed as inactive.
As for `O=C(NNc1ccc([N+](=O)[O-])cc1)C1CC2CCCC(C1)C2=O` (stereo not given), the call was inactive.
The entry for `O=C(C/C=N\OCc1ccc([N+](=O)[O-])cc1)Nc1ccc(Br)cc1` is “inactive”; for `CCCC(=O)Nc1cccc(-c2nc3ccccc3c(=O)o2)c1` it is “inactive”; for `C#CCOc1coc(COC(=O)c2ccccc2)cc1=O` it is “inactive”.
For `CC1C/C(=N/N2C(=O)CSC2=S)CC(C)(C)C1` (stereo not given), the call was inactive.
Turning to `CCCCCCC1CC(C)(C(=O)CNc2nncs2)OC1=O` (stereo not given), the result was inactive.
Regarding `CC1=NN(C(=O)c2csc(C)c2C)C(O)(C(F)(F)F)C1` (stereo not given), the outcome was inactive.
For `Nc1cccn2c(-c3ccc(Cl)cc3)cnc12`, the molecule was called inactive.
With `Cc1ccc(C(=O)Nc2nccs2)cc1`, the molecule was classed as inactive.
The entry for `CCN1CCN(C(=O)CN(Cc2ccccc2)S(C)(=O)=O)CC1` is “inactive”; for `C/C(=N\NC(=O)c1cc([N+](=O)[O-])cc([N+](=O)[O-])c1)c1ccco1` it is “inactive”; for `CC(C)c1ccc(C2=C(O)c3ccccc3C(=O)C2=O)cc1` it is “inactive”.
The entry for `N#CC1=C(N)Oc2n[nH]c(-c3cccnc3)c2C1c1ccc([N+](=O)[O-])o1` (stereo not given) is “inactive”.
